Assay results: PubChem BioAssay (EPA / NIEHS)
Records with an inconclusive call do not appear. Calls of active or inactive are those of the source. How the source made its calls: active means hit-call score of the fitted dose curve at least 0.9, where 1 is the maximum; inconclusive means response in the unintended direction; inactive means score below 0.9.

Assay: CCTE_Harrill_HTTr_CellCount_MCF7: CCTE's Cell Proliferation Assessment for the High-Throughput Transcriptomics (HTTr) Platform, Harrill Lab (AID 2284012);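 further: count of Hoechst-stained nuclei per well by high-content imaging in MCF-7 cells; cells exposed to compound for six hours; intended direction is loss of nuclei count meaning fewer cells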
In short: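 Nuclei counting (Hoechst, high content imaging) in MCF-7 after a 6 h treatment at eight concentrations. Activity fitted bidirectionally, DMSO as negative control.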

SMILES	outcome	AC50
CCOC(=O)OC1=C(c2cc(C)ccc2C)C(=O)NC12CCC(OC)CC2 (stereo not drawn)	inactive	–
COCCl	inactive	–
O=C(O)C1(c2ccc3c(c2)OC[C@H](Cc2ccc(-c4ccccc4)cc2)[C@H]3O)CCCC1	inactive	–
CCOC(=O)CCN(SN(C)C(=O)Oc1cccc2c1OC(C)(C)C2)C(C)C	inactive	–
Clc1cccc(Cl)c1	inactive	–
O=c1[nH]c2ccccc2n1C1CCN(CCCC(c2ccc(F)cc2)c2ccc(F)cc2)CC1	–	94.7 µM (active)
CCOP(=S)(OCC)OP(=S)(OCC)OCC	inactive	–
CCOP(=S)(OCC)O/N=C(\C#N)c1ccccc1	inactive	–
Brc1c(Br)c(Br)c(Oc2c(Br)c(Br)c(Br)c(Br)c2Br)c(Br)c1Br	inactive	–
CC(C=O)Cc1ccc2c(c1)OCO2 (stereo not drawn)	inactive	–
O=C(NC(=O)c1c(F)cccc1F)Nc1ccc(Cl)cc1	inactive	–
Nc1ccc(N)cc1	inactive	–
OCCN(CCO)CCO	inactive	–
CCCSP(=S)(OCC)Oc1ccc(Cl)cc1Cl (stereo not drawn)	inactive	–
O=S1(=O)OC(c2cc(Br)c(O)c(Br)c2)(c2cc(Br)c(O)c(Br)c2)c2ccccc21	inactive	–
CC(C)N(C(=O)CCl)c1ccccc1	inactive	–
Oc1c(Cl)cc(Cl)cc1Cl	inactive	–
CCC[CH2][Sn]([Cl])([Cl])[CH2]CCC	inactive	–
Nc1ncn[nH]1	inactive	–
CCOc1cc(C=O)ccc1O	inactive	–
CCOC(=O)c1ccccc1S(=O)(=O)NC(=O)Nc1nc(Cl)cc(OC)n1	inactive	–
Cc1cc(Cl)ccc1OCCCC(=O)O	inactive	–
Cc1cc(C(C)(C)c2ccc(O)c(C)c2)ccc1O	inactive	–
